Test results from PMC5540273 (PLoS ONE, 2017).
Where “and” joins values, the source holds several entries; their conditions need not be identical. Equal values may be shown once. Read-outs that look alike come from different tables or passages of the source.

Key:
[1] = tested on: T1, AMPK-alpha2; conditions: concentration: 1 μM, replicates: in singlicate, n = 1
T1 construct: gene PRKAA2

[2] = tested on: ANKK1; conditions: concentration: 1 μM, replicates: in singlicate; n = 1
[3] = tested on: T2, ARK5; conditions: concentration: 1 μM, replicates: in singlicate, n = 1
T2 construct: gene NUAK1

[4] = tested on: T3, ASK1; conditions: concentration: 1 μM, replicates: in singlicate, n = 1
T3 construct: gene MAP3K5

[5] = tested on: T4, ASK2; conditions: concentration: 1 μM, replicates: in singlicate, n = 1
T4 construct: gene MAP3K6

[6] = tested on: AURKA; conditions: concentration: 1 μM, replicates: in singlicate, n = 1
[7] = tested on: AURKB; conditions: concentration: 1 μM, replicates: in singlicate, n = 1
[8] = tested on: AURKC; conditions: concentration: 1 μM, replicates: in singlicate, n = 1
[9] = tested on: AXL; conditions: concentration: 1 μM, replicates: in singlicate, n = 1
[10] = tested on: T5, BIKE; conditions: concentration: 1 μM, replicates: in singlicate, n = 1
T5 construct: gene BMP2K
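Note: KINOMEscan kinase panel screen.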

Structure (SMILES)	%Inh ([1]; 1 µM)	%Inh [2]	%Inh ([3]; 1 µM)	%Inh ([4]; 1 µM)	%Inh ([5]; 1 µM)	%Inh ([6]; 1 µM)	%Inh ([7]; 1 µM)	%Inh ([8]; 1 µM)	%Inh ([9]; 1 µM)	%Inh ([10]; 1 µM)	%Inh [1]	%Inh [3]	%Inh [4]	%Inh [5]	%Inh [6]	%Inh [7]	%Inh [8]	%Inh [9]	%Inh [10]
NCCNS(=O)(=O)c1ccc(-c2ccnc3[nH]ccc23)cc1 [GSK977617]	60% and 31%	0%	45% and 17%	30% and 5%	21% and 18%	51% and 39%	71% and 67%	92.4% and 84%	93% and 87%	97.4% and 93.3%									
Nc1nc(-c2ccc3c(N)n[nH]c3c2)cc(N2CCCC2)n1 [GSK2227430]		4%									0%	17%	0%	0%	0%	0%	37%	0%	33%
O=c1cc(N2CCOCC2)nc2n(Cc3cccc(C(F)(F)F)c3)ccn12 [GSK2297543]		5%									0%	0%	0%	0%	13%	0%	4%	18%	18%
COc1ccc(Nc2nccc(N3CCC(NC(=O)Nc4cccc(C(C)=O)c4)C3)n2)cc1 (stereo not shown) [GSK1379731]		0%									0%	50%	0%	0%	0%	0%	40%	9%	30%
NS(=O)(=O)c1cccc(-c2ccc3nccc(-c4cccc(S(N)(=O)=O)c4)c3c2)c1 [GW867253]		0%									6%	0%	0%	0%	19%	45%	0%	0%	0%
Cc1nnc(-c2ccc3occ(-c4ccc(C(C)O)cc4)c3c2)o1 (stereo not shown)		3%									14%	35%	0%	11%	13%	27%	23%	3%	18%
Cc1c(Cn2c(C)nn3c(=O)cc(N4CCOC(C)C4)nc23)cccc1C(F)(F)F (stereo not shown) [GSK2344444]		0%									0%	10%	1%	8%	0%	0%	8%	0%	16%
Cc1ccc(NC(=O)c2ccnc(N3CCN(C)CC3)c2)cc1-c1ccc(C(=O)NCC2CC2)cc1 [GW775604]		0%									0%	0%	0%	0%	0%	2%	0%	0%	0%
Cc1cccc(-c2nc(Nc3ccc4ncsc4c3)c3ccccc3n2)n1 [GW867588]		0%									0%	0%	15%	20%	22%	8%	0%	0%	0%
Fc1ccc(-c2ncn(CCCN3CCOCC3)c2-c2cccnc2)cc1 [SB-211743]		0%									12%	12%	0%	0%	15%	31%	5%	0%	0%
COc1cc2ncn(-c3cc(OCc4sccc4Cl)c(C(N)=O)s3)c2cc1OC [GSK448459]		0%									0%	15%	0%	0%	0%	12%	41%	10%	90%
Cc1ccc(C(=O)NCC(N)=O)cc1-n1c(C)cc(OCc2ccc(F)cc2F)c(Br)c1=O		0%									11%	0%	12%	0%	0%	0%	8%	11%	7%
c1ccc(-c2n[nH]cc2-c2ccnc3ccccc23)nc1 [GW271431]		22%									11%	5%	0%	0%	12%	20%	10%	11%	24%
Cn1cc(-c2ccc3c(c2)CCN3C(=O)Cc2ccccc2Cl)c2c(N)ncnc21 [GSK2608885]		4%									30%	94%	0%	0%	98%	86%	74%	94%	23%
COc1cc2c(cc1OCCN1CCN(C)CC1)ncc1c3ccc(C#N)cc3[nH]c21		54%									0%	22%	0%	0%	0%	70%	33%	26%	100%
c1ccc(-c2cc(-c3c[nH]nc3-c3ccccn3)ccn2)cc1 [GW576604]		0%									0%	0%	4%	0%	14%	0%	3%	0%	23%
CCCCCc1nc2c(N)ncnc2n1CCCCC [SKF-97255]		0%									11%	0%	0%	0%	10%	37%	0%	0%	0%
O=c1cc(N2CCOCC2)nc2n(Cc3cccc4ccccc34)ccn12 [GSK2333389]		0%									0%	33%	0%	15%	0%	0%	14%	0%	16%
Cc1cn2c(=O)cc(N3CCOCC3)nc2n1Cc1cccc(Cl)c1Cl [GSK2334006]		0%									0%	14%	1%	3%	0%	26%	44%	0%	27%
Cc1nnc(-c2ccc(C)c(-c3ccc(C(=O)Nc4ccc(NS(C)(=O)=O)cc4)cc3)c2)o1 [GW702865]		14%									1%	0%	0%	0%	30%	8%	3%	1%	7%

Structure (SMILES)	%Inh ([1]; 1 µM)	%Inh [2]	%Inh ([3]; 1 µM)	%Inh ([4]; 1 µM)	%Inh ([5]; 1 µM)	%Inh ([6]; 1 µM)	%Inh ([7]; 1 µM)	%Inh ([8]; 1 µM)	%Inh ([9]; 1 µM)	%Inh ([10]; 1 µM)	%Inh [1]	%Inh [3]	%Inh [4]	%Inh [5]	%Inh [6]	%Inh [7]	%Inh [8]	%Inh [9]	%Inh [10]
C[C@@H](Oc1cc(-n2cnc3ccc(NC(=O)NC(C)(C)C)cc32)sc1C(N)=O)c1ccccc1Cl [GSK346294]		8%									12%	11%	3%	0%	8%	22%	34%	0%	32%
COCCNC(=O)c1ccc(-c2cc(C(=O)NC3CC3)cc(F)c2C)cc1 [GW868318]		11%									0%	0%	5%	26%	27%	33%	0%	0%	7%
Cc1cccc(-c2nc(-c3ccc(S(C)(=O)=O)cc3)sc2-c2ccncc2)c1		0%									7%	13%	0%	15%	24%	23%	0%	12%	0%
CC(=O)Nc1ccc(COc2ccc(Nc3ccnc4cc(-c5ccccn5)ccc34)cc2)cc1.Cl [GW440148]		8%									11%	18%	10%	0%	14%	67%	46%	1%	8%
Cl.Nc1ncnc2occ(-c3ccc(NC(=O)Nc4cc(C(F)(F)F)ccc4F)cc3)c12 [SB-707548]		77%									22%	21%	32%	0%	53%	96.7%	53%	97.7%	10%
COc1ccc(Nc2ncc(C#N)c(Nc3ccccc3C(N)=O)n2)cc1N1CCN(C)CC1.Cl [GSK1558669]		52%									99.8%	100%	0%	22%	99.9%	99.9%	100%	98.9%	100%
Fc1ccc(-c2nn3c(OCC(F)(F)F)cccc3c2-c2ccncc2)cc1 [GW514784]		25%									0%	0%	0%	0%	0%	0%	0%	0%	11%
O=C1NC(=O)C(N2CCc3ccccc32)=C1c1cccc(Cl)c1 [SB-408010]		1%									22%	10%	0%	0%	25%	7%	37%	0%	37%
O=C(NCCCN1CCOCC1)c1cccc(Nc2nccc(Nc3ccc(Oc4ccccc4)cc3)n2)c1 [GW663929]		20%									0%	29%	3%	0%	36%	11%	14%	11%	27%
CN1c2ccc(NCc3ccc(F)cc3)cc2-c2c(cnn2C)S1(=O)=O		0%									0%	0%	0%	0%	0%	14%	0%	0%	0%
COC(=O)Nc1nc2cc(Oc3ccc(NC(=O)Nc4cc(F)ccc4F)cc3)ccc2[nH]1.Cl [GW701424]		12%									8%	0%	13%	0%	0%	94.5%	50%	93.5%	3%
CCc1nc(-c2cccc(C)c2)c(-c2ccnc(NCc3ccccc3)c2)s1		0%									5%	15%	0%	0%	0%	14%	0%	0%	0%
Cc1nnc(-c2ccc3ncc(-c4ccc(S(C)=O)cc4)n3c2)o1 (stereo not shown)		0%									0%	0%	0%	9%	18%	21%	0%	11%	0%
O=c1cc(N2CCOCC2)nc2n(Cc3cccc(Cl)c3Cl)c(C3CC3)nn12 [GSK2358994]		0%									0%	0%	0%	0%	0%	4%	0%	3%	0%
NCC(NC(=O)c1cc(-c2cn[nH]c2)c(-c2ccnc3[nH]ccc23)s1)c1ccccc1.O=C(O)C(F)(F)F.O=C(O)C(F)(F)F (stereo not shown) [GSK1325775]		0%									24%	52%	11%	23%	95.6%	83%	82%	45%	99.7%
O=C(c1ccc(-c2cc(-c3c[nH]nc3-c3ccccn3)ccn2)cc1)N1CCOCC1 [GW812171]		14%									22%	0%	0%	0%	13%	33%	0%	0%	0%
O=C(Nc1n[nH]c2cc(-c3cccc(F)c3)ccc12)C1CC1 [SB-735464]		0%									69%	0%	0%	22%	18%	39%	35%	27%	21%
Cl.Cl.Cl.Fc1ccc(-c2ncn(C3CCNCC3)c2-c2ccnc(Nc3ccccc3)n2)cc1 [SB-238039]	17% and 0%	0%	9% and 10%	34% and 1%		16% and 36%	25% and 0%	0% and 19%	0% and 44%	0% and 9%				0%					
CC(C)(C)n1cnc2c(N)ncnc21 [SKF-97359]		0%									0%	19%	0%	0%	0%	15%	0%	45%	0%
Cn1ccc2ncnc(Oc3ccc(NC(=O)Nc4ccncc4)c(Cl)c3)c21		0%									5%	14%	0%	0%	0%	3%	0%	0%	0%
